Compound activity from PubChem BioAssay.
Most compounds without a hit are left out; they make up all but 2.3% or so of the library.
CHO-K1 Ca ag – M1 agonist counterscreen hit in parental CHO-K1 cells. activation, % at 3 µM. AID 602248. Fluo-8 calcium fluorescence; scaled to maximal ATP response, vehicle zero. 0.48% of 360,000 active; in the data active = activation above about 15%;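 also: untransfected CHO-K1 host cells lacking M1 receptor as counterscreen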
M1 PAM – potentiates human M1 receptor response to acetylcholine | activation, % at 3 µM | 0.088% of 360,000 active | CHO-K1 hM1, Fluo-8 calcium fluorescence, ACh EC20; 0% = ACh EC20, 100% = maximal ACh | AID 588819 | P11229; in the data active = activation above about 19%, passing the limit was not always enough
Target sequence (P11229 whole entry, looked up): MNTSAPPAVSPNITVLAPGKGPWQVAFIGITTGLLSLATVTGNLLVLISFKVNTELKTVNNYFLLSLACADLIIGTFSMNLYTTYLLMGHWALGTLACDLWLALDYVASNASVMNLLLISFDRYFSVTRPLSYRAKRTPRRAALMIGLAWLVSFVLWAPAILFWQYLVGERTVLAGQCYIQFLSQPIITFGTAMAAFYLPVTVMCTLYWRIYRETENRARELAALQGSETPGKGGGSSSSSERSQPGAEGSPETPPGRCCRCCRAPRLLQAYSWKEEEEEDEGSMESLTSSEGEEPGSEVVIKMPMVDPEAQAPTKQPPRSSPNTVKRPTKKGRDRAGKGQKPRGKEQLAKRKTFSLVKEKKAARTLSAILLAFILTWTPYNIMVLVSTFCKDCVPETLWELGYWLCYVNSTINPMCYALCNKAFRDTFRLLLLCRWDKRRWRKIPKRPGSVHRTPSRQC
M1 ag – human M1 muscarinic receptor agonism; P11229; 0.33% of 360,000 active; AID 588814; activation, % at 3 µM; CHO-K1 hM1, Fluo-8 calcium fluorescence, agonist mode; 0% DMSO, 100% acetylcholine EC100;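 active = activation above the run's mean compound activation plus 3 SD, cut at about 16% in these data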;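 also: peak over basal fluorescence ratio within a 140 s kinetic read after compound addition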
CHO-K1 Ca PAM – M1 PAM counterscreen hit in parental CHO-K1 cells; ATP EC20, Fluo-8 calcium fluorescence; 0% at ATP EC20, 100% at ATP max; activation, % at 3 µM; 0.02% of 360,000 active; AID 602247;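 active = activation above the run cutoff, the mean activation of all test compounds plus 3 SD, cut at about 40% in these data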;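 also: peak over basal fluorescence ratio in a 140 s read after ATP addition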
CHO-K1 Ca antag – counter-screen for M1 antagonists: effect in parental CHO-K1 cells; inhibition, % at 3 µM; ATP-induced calcium, Fluo-8 fluorescence; 0.6% of 360,000 active; AID 602250;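 active = inhibition above a per-plate cutoff, the plate's mean sample inhibition plus 3 SD, cut at about 24% in these data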;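 also: 0% = DMSO plus EC80 ATP and 100% = DMSO alone without ATP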
CHRM1 antagonist – blocks human M1 muscarinic receptor | P11229 | CHO-K1 hM1, Fluo-8 calcium fluorescence, ACh EC80 antagonist | inhibition, % at 3 µM | 1.3% of 360,000 active;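 active = percent inhibition above its own plate's cutoff, namely the mean of that plate's compound wells plus 3 SD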;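 also: peak over basal fluorescence ratio during 140 s after agonist addition; 0% = ACh EC80 plus DMSO and 100% = DMSO alone without agonist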
* marks the source's active call; other numbers are inactive results.

SMILES	CHO-K1 Ca ag	M1 PAM	M1 ag	CHO-K1 Ca PAM	CHO-K1 Ca antag	CHRM1 antagonist
CCOC(=O)COn1c(SCC(=O)OCC)nc2ccccc2c1=O	0.8	1.9	-1.7	-9.4	25.8*	7.8
CCOc1ccc(N(CC(=O)NCc2ccc(F)cc2)C(=O)c2ccco2)cc1	-0.8	13.6	6.9	26.2	-20.9	-7.9
CC(C)C[C@H]1CN=C(Nc2ccccc2)N1CCc1cccc(F)c1	85.4*	-38.7	62.8*	-23.2	43.2*	57.4*
OC(C#CCN1CCCC1)(c1ccccc1)c1cccnc1 (stereo unspecified)	3.6	-27.8	-9.3	-14.9	12.7	99.5*
CCOC(=O)C1CCCN(C(=O)c2ccc(S(=O)(=O)N3CCCC3)cc2)C1 (stereo unspecified)	0.5	-16.1	-2.6	-2.7	-1.9	38.8*
O=C1c2ccccc2-c2onc3ccc(N4CCCC4)c1c23	3.1	-6.1	4.2	-13.5	9.3	19.6
Cc1ccc(C(=O)Nc2cc(C)nn2CCC#N)cc1	0.2	1.3	-4.0	-2.0	-7.9	-7.3
CCN1/C(=C/C(C)=O)Sc2ccc(OC)cc21	-0.4	5.6	-3.1	8.2	-17.7	-1.0
O=C(Nc1ccc(C(=O)NCCCN2CCN(c3ccc(F)cc3)CC2)cc1)C1=CSCCO1	12.9	-0.6	17.0*	6.7	23.4	-5.7
Cc1c(C)c2ccc(OCC(=O)N[C@@H](Cc3c[nH]c4ccccc34)C(=O)O)cc2oc1=O	-0.3	2.4	-2.2	-16.4	29.3*	-6.9
Cc1ccc(C)c(OCc2cc(C(=O)NC(c3ccccn3)C(F)(F)F)no2)c1 (stereo unspecified)	0.8	14.6	0.9	-3.1	5.7	-8.7
O=C(COC(=O)c1cc[n+]([O-])cc1)NCc1ccccc1Cl	0.5	2.9	-0.8	8.6	-1.6	-1.1
Nc1ccc(-c2c3ccc(=O)cc-3oc3cc(O)ccc23)c(C(=O)O)c1	108.4*	-14.8	116.9*	-14.5	29.2*	29.0
Cc1cc(Cl)ccc1NC(=S)NCCCO	0.5	5.8	-4.5	13.1	-4.9	-12.1
CCC(C)N(CCNC(=O)CC1Oc2ccccc2NC1=O)C1CCCCC1 (stereo unspecified)	0.0	-33.1	-13.4	13.7	-6.5	90.3*
O=C(N/N=C/c1cccc(Cl)c1)C1CCCC1	0.5	2.5	-3.4	0.1	-18.0	-6.5
CCCC(=O)N1CCN(c2ccc(NC(=O)c3cc4ccccc4o3)cc2Cl)CC1	13.4	-17.0	5.0	-4.2	20.4	55.5*
O=C(NC(=O)c1ccccc1)Nc1cccc(S(=O)(=O)N2CCCCC2)c1	1.2	6.7	3.3	14.3	0.1	-9.8
O=C(Nc1ccccc1)c1ccc(CN2CCc3ccccc3C2)cc1	7.1	-11.2	-12.8	-12.8	23.9*	-5.6
COc1ccc(NC(=O)CNC(=O)C23CC4CC(CC(C4)C2)C3)c(OC)c1	0.0	6.6	-2.0	-13.9	1.3	-8.8
S=c1[nH]nc(CCc2ccccc2)n1Cc1ccccc1	1.4	-18.7	-5.9	18.3	-7.0	25.0
Cc1nnc2n(c1=O)C(CS(=O)(=O)c1ccc3ccccc3c1)CS2 (stereo unspecified)	15.2*	7.4	-5.0	10.5	5.8	-7.9
Cc1ccc(C(=O)NNC(=S)NC(=O)c2ccc(Cl)cc2)cc1	101.8*	-37.6	98.3*	-19.4	9.0	45.3*
COc1ccc(NC(=O)C2CCN(S(=O)(=O)c3cn(C)nc3C)CC2)cc1	0.9	1.2	-2.3	3.0	-9.1	-1.9
CCCC(C)C(=O)Nc1ccc(S(=O)(=O)N2CCCC2)cc1 (stereo unspecified)	1.5	4.9	-6.5	17.9	-9.6	-6.9
COc1ccc(F)c(CN2CCC(n3nccc3NC(=O)C3CCOC3)CC2)c1 (stereo unspecified)	0.9	12.5	-4.9	12.7	-7.5	-20.5
CN1OC[C@@H]2CN(Cc3cc(Cl)cc(Cl)c3)[C@H](c3cccc(-c4ccc(C#N)cc4)c3)C[C@@H]21	-0.3	7.3	-1.3	-3.8	0.9	-13.2
